Source: PubChem BioAssay (EPA / NIEHS)
Records with an inconclusive call do not appear. Calls of active or inactive are those of the source. Rule for the calls: active = hit-call score of the fitted dose curve at least 0.9, where 1 is the maximum; inconclusive = response in the unintended direction; inactive = score below 0.9.

Each compound was assayed against Ratio of Nucleoli Translocation and Cytoplasm, AR (gene 367) (UniProt P10275) (assay: UPITT_HCI_U2OS_AR_TIF2_Nucleoli_Cytoplasm_Ratio_Agonist: University of Pittsburgh U2OS Androgen Receptor-Transcriptional Intermediary Factor 2 (AR-TIF2) Agonism High Content Imaging Assay for Ratio of Nucleoli Translocation and Cytoplasm (AID 2284000);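 note: hits raise the red nucleolar to cytoplasm ratio above vehicle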).
Text: UPITT_AR_TIF2_PPIB is a cell-based, high-content imaging assay that uses U2OS, a human osteosarcoma cell line, expressing a human androgen receptor fused to red fluorescent protein and the coactivator TIF2 fused to green fluorescent protein. UPITT_HCI_U2OS_AR_TIF2_Nucleoli_Cytoplasm_Ratio_Agonist is one of four assay components measured from the UPITT_AR_TIF2_PPIB assay. It is designed to make measurements of the ratio of red fluorescence localized in the nucleolar region of the cell nucleus to red fluorescence localized in the cytoplasm as detected with high-content fluorescent imaging.Data from the assay component UPITT_HCI_U2OS_AR_TIF2_Nucleoli_Cytoplasm_Ratio_Agonist was analyzed into 1 assay endpoint. This assay endpoint, UPITT_HCI_U2OS_AR_TIF2_Nucleoli_Cytoplasm_Ratio_Agonist, was analyzed in the positive analysis fitting direction relative to DMSO as the baseline of activity. Using a type of binding reporter, measures of receptor for gain-of-signal activity can be used to understand the binding at the pathway-level as it relates to the gene AR.
Daughter plates containing 2 uL of 10 mM compounds in DMSO were prepared and replicated from the 384-well Library of Pharmacologically Active Compounds (LOPAC) master plates using the Bravo outfitted with a 384-well transfer head. Aluminum adhesive plate seals were applied with an Abgene Seal-IT 100 (Rochester, NY) plate sealer, and the plates were stored at -20 C in a Matrical MatriMinistore (Spokane, WA) automated compound storage and retrieval system. For screening, LOPAC daughter plates were withdrawn from -20C storage, thawed to ambient temperature, centrifuged 1-2 min at 50 g, and the plate seals were removed before the transfer of 98 uL of serum-free tissue culture medium (SFM) into wells using the BioTek Microflo liquid handler (BioTek, Winooski, VT) to generate a 200 uM intermediate stock concentration of library compounds (2.0% DMSO). The diluted compounds were mixed by repeated aspiration and dispensation using a 384-well P30 dispensing head on the Evolution P3 (EP3) liquid handling platform (PerkinElmer, Waltham, MA) and then 5 uL of diluted compounds was transferred to the wells of assay plates. In the LOPAC screen, compounds were individually tested at a final concentration of 20 uM (0.2% DMSO). After the diluted compounds had been transferred from the daughter plates to the primary HCS assay plates, aluminum adhesive plate seals were applied and the diluted daughter plates were stored frozen at -20C. To confirm active compounds identified in the primary screen, we withdrew the LOPAC daughter plates containing the 200 uM intermediate concentration of library compounds (2.0% DMSO) from -20C storage, thawed them to ambient temperature, centrifuged them for 1-2 min at 50 g, and removed the plate seals. A work list was generated to direct the Multiprobe Janus liquid handling platform (PerkinElmer) to cherry pick 75 uL from the wells of the diluted daughter plates that were flagged active in the primary screen and to reformat these into a 384-well plate hit confirmation daughter plate. Five microliters of primary HCS active compounds was then transferred into triplicate wells of assay plates using a 384-well P30 dispensing head on the Evolution P3 (EP3) liquid handling platform (PerkinElmer). […] Daughter plates containing 2 uL of the serially diluted compounds in DMSO were prepared and replicated from the 384-well serial dilution master plates using the Bravo outfitted with a 384-well transfer head. Aluminum adhesive plate seals were applied and plates were stored at -20C. For testing in the bioassays, daughter plates were withdrawn from -20C storage, thawed to ambient temperature, centrifuged for 1-2 min at 50 g, and the plate seals were removed before the transfer of 38 uL of SFM into wells using the BioTek Microflo liquid handler (BioTek) to generate an intermediate stock concentration of library compounds ranging from 1.95 to 500 uM (5.0% DMSO). […]

Chain of Ratio of Nucleoli Translocation and Cytoplasm, AR (gene 367) (P10275 whole entry, looked up, the tested form may be a part): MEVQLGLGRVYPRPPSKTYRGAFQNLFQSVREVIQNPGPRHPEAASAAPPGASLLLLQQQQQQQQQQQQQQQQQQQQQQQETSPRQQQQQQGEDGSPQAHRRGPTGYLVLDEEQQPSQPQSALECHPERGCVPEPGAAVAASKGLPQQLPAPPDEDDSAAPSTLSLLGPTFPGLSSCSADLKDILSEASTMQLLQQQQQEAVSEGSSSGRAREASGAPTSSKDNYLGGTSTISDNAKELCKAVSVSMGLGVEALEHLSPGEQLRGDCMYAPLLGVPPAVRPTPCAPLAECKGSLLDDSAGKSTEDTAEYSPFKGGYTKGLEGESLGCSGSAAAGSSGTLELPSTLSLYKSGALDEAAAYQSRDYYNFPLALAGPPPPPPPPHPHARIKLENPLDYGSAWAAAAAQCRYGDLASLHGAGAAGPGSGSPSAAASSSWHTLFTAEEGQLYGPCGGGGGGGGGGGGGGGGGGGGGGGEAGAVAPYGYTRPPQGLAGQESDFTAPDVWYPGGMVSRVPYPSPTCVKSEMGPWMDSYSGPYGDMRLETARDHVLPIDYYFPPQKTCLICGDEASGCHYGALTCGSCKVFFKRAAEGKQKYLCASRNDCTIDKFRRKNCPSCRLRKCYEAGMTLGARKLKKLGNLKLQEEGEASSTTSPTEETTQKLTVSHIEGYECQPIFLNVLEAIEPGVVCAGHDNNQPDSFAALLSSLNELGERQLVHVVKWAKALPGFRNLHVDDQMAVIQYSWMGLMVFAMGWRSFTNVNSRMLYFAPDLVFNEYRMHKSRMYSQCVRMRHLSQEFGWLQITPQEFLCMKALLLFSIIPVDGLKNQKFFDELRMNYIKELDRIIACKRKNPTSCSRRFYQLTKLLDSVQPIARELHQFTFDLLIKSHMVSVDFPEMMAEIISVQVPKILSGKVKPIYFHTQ

Row | Structure (SMILES) | outcome | AC50
1 | CC(C)(CO)CO | inactive | 
2 | CCO[Si](CC)(OCC)OCC | inactive | 
3 | CCCCCCCCCCOC(=O)c1ccccc1C(=O)OCCCCCCCC | inactive | 
4 | FC(F)(F)c1ccc(Cl)c(Cl)c1 | inactive | 
5 | CCC(C)(C)C1CCC(=O)CC1 | inactive | 
6 | CCOc1ccc(NC(C)=O)cc1 | inactive | 
7 | CC(C)(C)c1cccc(O)c1 |  | 50 µM (active)
8 | CC(=O)N(C)C | inactive | 
9 | CC1COC(=O)O1 (stereo not drawn) | inactive | 
10 | c1ccc2c(c1)-c1ccc3ccc4cccc5cc-2c1c3c45 | inactive | 
11 | CC(CCO)CC(C)(C)C (stereo not drawn) | inactive | 
12 | CC1=CCC(C(C)(C)O)CC1 (stereo not drawn) | inactive | 
13 | CCCCCCOc1ccc(O)cc1 |  | 23.9 µM (active)
